Measurements from PubChem BioAssay AID1159580 (chemical genetic matrix, 2015).
The campaign covered roughly 5,500 compounds. About 2,000 (36%) were called active. Not shown: some 18% with an inconclusive outcome. No stated cut-off is given here; in the data, active means normalized growth mostly below about 0.91 (no sharp cut-off); inconclusive means no clear call, values can overlap the other calls; inactive means mostly above about 0.92. This is one part of the list.

Test: chemical genetic growth profiling, strain panel (AID 1159580);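 further: tested at 20 µM; growth read once vehicle control cultures reached saturation at 30 °C; 1 = growth at the plate median or of vehicle wells; lower values mean less growth of the strain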
Details: growth OD

Measured: normalized growth

COc1cccc(OC)c1C(=O)N[C@@H]1C(=O)N2[C@@H]1SC(C)(C)[C@@H]2C(=O)O
inactive: S. cerevisiae deletion strains, locus YJR066W, strain TOR1, hits give low values 0.974 | S. cerevisiae deletion strains, locus YJR075W, strain HOC1, hits give low values 0.998 | S. cerevisiae deletion strains, locus YKL009W, strain mrt4, hits give low values 0.946 | S. cerevisiae deletion strains, locus YKL068W, hits give low values 0.975 | S. cerevisiae deletion strains, locus YKL085W, strain MDH1 (second series), hits give low values 0.986 | S. cerevisiae deletion strains, locus YKL085W, strain MDH1, hits give low values 0.986 | S. cerevisiae deletion strains, locus YKL160W, strain elf1, hits give low values 0.978 | S. cerevisiae deletion strains, locus YKR001C, strain vps1, hits give low values 0.973 | S. cerevisiae deletion strains, locus YKR026C, strain gcn3, hits give low values 1 | S. cerevisiae deletion strains, locus YKR091W, strain srl3, hits give low values 1 | S. cerevisiae deletion strains, locus YLL001W, strain dnm1, hits give low values 0.963 | S. cerevisiae deletion strains, locus YLL026W, hits give low values 0.993 | S. cerevisiae deletion strains, locus YLL041C, strain sdh2, hits give low values 0.994 | S. cerevisiae deletion strains, locus YLR027C, strain aat2, hits give low values 0.995 | S. cerevisiae deletion strains, locus YLR039C, strain RIC1, hits give low values 1 | S. cerevisiae deletion strains, locus YLR058C, strain SHM2, hits give low values 1.01 | S. cerevisiae deletion strains, locus YLR102C, strain apc9, hits give low values 0.985 | S. cerevisiae deletion strains, locus YLR113W, strain HOG1, hits give low values 0.982 | S. cerevisiae deletion strains, locus YLR221C, strain rsa3, hits give low values 1 | S. cerevisiae deletion strains, locus YLR258W, strain gsy2, hits give low values 0.999 | S. cerevisiae deletion strains, locus YLR262C, strain YPT6 (second series), hits give low values 1 | S. cerevisiae deletion strains, locus YLR262C, strain YPT6, hits give low values 1.03 | S. cerevisiae deletion strains, locus YLR268W, strain sec22, hits give low values 0.993 | S. cerevisiae deletion strains, locus YLR320W, strain mms22, hits give low values 0.986 | S. cerevisiae deletion strains, locus YLR330W, strain CHS5, hits give low values 0.993 | S. cerevisiae deletion strains, locus YLR342W, strain FKS1 (second series), hits give low values 1.03 | S. cerevisiae deletion strains, locus YLR342W, strain FKS1, hits give low values 0.988 | S. cerevisiae deletion strains, locus YLR357W, strain rsc2, hits give low values 0.994 | S. cerevisiae deletion strains, locus YLR370C, strain arc18, hits give low values 1.01 | S. cerevisiae deletion strains, locus YLR371W, strain rom2, hits give low values 0.993 | S. cerevisiae deletion strains, locus YLR384C, strain iki3, hits give low values 0.991 | S. cerevisiae deletion strains, locus YLR418C, strain cdc73, hits give low values 0.996 | S. cerevisiae deletion strains, locus YML016C, strain PPZ1, hits give low values 1 | S. cerevisiae deletion strains, locus YML032C, strain rad52, hits give low values 0.991 | S. cerevisiae deletion strains, locus YML120C, strain ndi1, hits give low values 0.992 | S. cerevisiae deletion strains, locus YML124C, strain tub3, hits give low values 0.991 | S. cerevisiae deletion strains, locus YMR058W, strain fet3, hits give low values 1 | S. cerevisiae deletion strains, locus YMR078C, strain ctf18, hits give low values 0.995 | S. cerevisiae deletion strains, locus YMR125W, strain sto1, hits give low values 1.02 | S. cerevisiae deletion strains, locus YMR129W, hits give low values 0.992 | S. cerevisiae deletion strains, locus YMR205C, strain PFK2, hits give low values 0.991 | S. cerevisiae deletion strains, locus YMR223W, strain ubp8, hits give low values 1.01 | S. cerevisiae deletion strains, locus YMR231W, strain pep5, hits give low values 0.997 | S. cerevisiae deletion strains, locus YMR263W, strain SAP30, hits give low values 0.972 | S. cerevisiae deletion strains, locus YMR307W, strain GAS1, hits give low values 1.25 | S. cerevisiae deletion strains, locus YNL067W, strain RPL9B, hits give low values 0.962 | S. cerevisiae deletion strains, locus YNL071W, strain lat1, hits give low values 1 | S. cerevisiae deletion strains, locus YNL128W, strain TEP1, hits give low values 0.974 | S. cerevisiae deletion strains, locus YNL153C, strain GIM3, hits give low values 1.01 | S. cerevisiae deletion strains, locus YNL183C, strain NPR1, hits give low values 0.971 | S. cerevisiae deletion strains, locus YNL209W, strain ssb2, hits give low values 1.01 | S. cerevisiae deletion strains, locus YNL233W, strain BNI4, hits give low values 1.01 | S. cerevisiae deletion strains, locus YNL248C, strain rpa49, hits give low values 1.01 | S. cerevisiae deletion strains, locus YNL250W, strain rad50, hits give low values 0.921 | S. cerevisiae deletion strains, locus YNL271C, strain bni1, hits give low values 0.991 | S. cerevisiae deletion strains, locus YNL298W, strain CLA4, hits give low values 0.98 | S. cerevisiae deletion strains, locus YNL307C, strain MCK1, hits give low values 1 | S. cerevisiae deletion strains, locus YNL322C, strain KRE1 (second series), hits give low values 1.01 | S. cerevisiae deletion strains, locus YNL322C, strain KRE1, hits give low values 1 | S. cerevisiae deletion strains, locus YNR049C, strain mso1, hits give low values 0.995 | S. cerevisiae deletion strains, locus YNR052C, strain pop2, hits give low values 0.987 | S. cerevisiae deletion strains, locus YOL006C, strain TOP1, hits give low values 1.01 | S. cerevisiae deletion strains, locus YOL012C, strain htz1 0.716 | S. cerevisiae deletion strains, locus YOR001W, strain rrp6, hits give low values 0.99 | S. cerevisiae deletion strains, locus YOR061W, strain CKA2, hits give low values 1 | S. cerevisiae deletion strains, locus YOR069W, strain VPS5, hits give low values 0.999 | S. cerevisiae deletion strains, locus YOR070C, strain gyp1, hits give low values 1.01 | S. cerevisiae deletion strains, locus YOR080W, strain dia2, hits give low values 0.99 | S. cerevisiae deletion strains, locus YOR083W, strain WHI5, hits give low values 0.95 | S. cerevisiae deletion strains, locus YOR106W, strain vam3, hits give low values 0.994 | S. cerevisiae deletion strains, locus YOR136W, strain idh2, hits give low values 0.992 | S. cerevisiae deletion strains, locus YOR144C, strain elg1, hits give low values 0.989 | S. cerevisiae deletion strains, locus YOR184W, strain ser1, hits give low values 0.996 | S. cerevisiae deletion strains, locus YOR231W, strain MKK1, hits give low values 0.988 | S. cerevisiae deletion strains, locus YOR265W, strain rbl2, hits give low values 1 | S. cerevisiae deletion strains, locus YOR270C, strain vph1, hits give low values 1 | S. cerevisiae deletion strains, locus YOR290C, strain snf2, hits give low values 1 | S. cerevisiae deletion strains, locus YOR316C, strain cot1, hits give low values 0.977 | S. cerevisiae deletion strains, locus YPL051W, strain arl3, hits give low values 0.989 | S. cerevisiae deletion strains, locus YPL055C, strain LGE1, hits give low values 0.968 | S. cerevisiae deletion strains, locus YPL078C, strain atp4, hits give low values 0.97 | S. cerevisiae deletion strains, locus YPL106C, strain sse1, hits give low values 1.03 | S. cerevisiae deletion strains, locus YPL240C, strain hsp82, hits give low values 0.999 | S. cerevisiae deletion strains, locus YPL241C, strain CIN2, hits give low values 1 | S. cerevisiae deletion strains, locus YPL256C, strain CLN2, hits give low values 1.06 | S. cerevisiae deletion strains, locus YPR141C, strain kar3, hits give low values 0.972 | S. cerevisiae deletion strains, locus YPR163C, strain tif3, hits give low values 0.987 | S. cerevisiae deletion strains, locus YPR167C, strain met16, hits give low values 0.979 | S. cerevisiae deletion strains, strain wtn01, hits give low values 1.01 | S. cerevisiae strains, strain wild type, hits give low values 1
